In PubChem BioAssay (NCI) one finds growth data, which are given here for eight compounds.

The panel holds about 83,000 compounds, 20% with a hit somewhere; the sample as a whole holds those more often.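 Method: cells in 96-well plates; compound added at one concentration; 48 h incubation; percent growth measured; values under 10 scored active.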 Values without a mark were called inactive. The source made the active and inactive calls.

Some test systems named below: HCT-15 colon; HT29 colon; SNB-75 CNS; SNB-19 CNS; U251 CNS; PC-3 prostate; SK-MEL-5 melanoma; UACC-62 melanoma; LOX IMVI melanoma; SK-MEL-28 melanoma; EKVX NSCLC; SN12C renal; UO-31 renal; TK-10 renal; ACHN renal; CAKI-1 renal; A498 renal; CCRF-CEM leukemia; MOLT-4 leukemia.
Holding throughout (assay): NCI-60 one-dose screen, 48 h (100 = growth as untreated, 0 = no growth, -100 = all killed)
Holding throughout (conditions): 10 µM unless noted

Turning to `Nc1c(Cl)cccc1[N+](=O)[O-]`, the growth was 104% in the assay on HCT-15 colon; 111% in the assay with HT29 colon; 104% in the assay with SNB-75 CNS; 103% in the assay with SNB-19 CNS; 103% in the assay with U251 CNS; 98.4% in the assay with PC-3 prostate. Besides, the growth with SK-MEL-5 melanoma is 104%; with UACC-62 melanoma it was 101%; with LOX IMVI melanoma, 103%; with SK-MEL-28 melanoma it was 106%; with EKVX NSCLC, 104%; in the assay on SN12C renal it was 103%. Further, the growth in the assay on UO-31 renal is 90.4%; in the assay on TK-10 renal, 125%; in the assay on ACHN renal it was 104%; in the assay with CAKI-1 renal, 104%; in the assay with A498 renal, 101%; in the assay on CCRF-CEM leukemia, 101%. In addition, the growth with MOLT-4 leukemia was 99.6%.

As for `CN1CCN(c2ccc(OC(F)(F)F)c(Nc3ncc4c(n3)-c3c(c(C(N)=O)nn3CCO)CC4)c2)CC1`, the growth in the assay with HCT-15 colon was 10.7%; in the assay on HT29 colon it was 10.3%; with SNB-75 CNS, 7.72% (active); with SNB-19 CNS, 23.4%; in the assay with U251 CNS, 25.4%; with PC-3 prostate, 36.8%. In addition, the growth is 23.4% in the assay with SK-MEL-5 melanoma; 35.9% in the assay with UACC-62 melanoma; 25.6% in the assay on LOX IMVI melanoma; 88.7% with SK-MEL-28 melanoma; 35.7% in the assay on EKVX NSCLC; 25.9% with SN12C renal. The growth with UO-31 renal was 35.3%; with TK-10 renal it was 53.5%; in the assay on ACHN renal, 37.1%; in the assay on CAKI-1 renal, 28.4%; in the assay with A498 renal, -5.99% (active); in the assay on CCRF-CEM leukemia it was 18.2%. Further, the growth with MOLT-4 leukemia was 18.3%.

With `CN(c1ncccc1CNc1nc(Nc2ccc3c(c2)CC(=O)N3)ncc1C(F)(F)F)S(C)(=O)=O`, the growth was 2.3% (active) in the assay with HCT-15 colon; -28.4% (active) in the assay on HT29 colon; -43.3% (active) in the assay on SNB-75 CNS; 7.98% (active) in the assay on SNB-19 CNS; -0.121% (active) in the assay with U251 CNS; 7.2% (active) with PC-3 prostate. Also, the growth is -38.3% (active) in the assay on SK-MEL-5 melanoma; -64.6% (active) in the assay with UACC-62 melanoma; 2.21% (active) in the assay with LOX IMVI melanoma; -16.1% (active) in the assay on SK-MEL-28 melanoma; 8.69% (active) in the assay with EKVX NSCLC; 9.55% (active) with SN12C renal. Further, the growth in the assay with UO-31 renal was -4.35% (active); in the assay with TK-10 renal, 0.859% (active); in the assay on ACHN renal it was -0.448% (active); in the assay on CAKI-1 renal it was 12.1%; in the assay on A498 renal, -16.6% (active); in the assay with CCRF-CEM leukemia, 3.5% (active). Besides, the growth with MOLT-4 leukemia is 0.451% (active).

In the case of `COCCOc1cnc2ccn([C@H](C)c3nnc4c(F)cc(-c5cnn(C)c5)cn34)c(=O)c2c1`, the growth in the assay on HCT-15 colon was 95.5%; in the assay on HT29 colon it was 104%; in the assay on SNB-75 CNS, 93.2%; in the assay with SNB-19 CNS, 73.9%; in the assay with U251 CNS, 92.2%; in the assay with PC-3 prostate, 78.7%. Further, the growth in the assay on SK-MEL-5 melanoma is 47.5%; in the assay with UACC-62 melanoma, 20.7%; in the assay on LOX IMVI melanoma it was 61.5%; in the assay on SK-MEL-28 melanoma, 44%; in the assay with EKVX NSCLC, 96%; with SN12C renal, 86.3%. Besides, the growth is 60% in the assay with UO-31 renal; 105% in the assay on TK-10 renal; 80.3% in the assay with ACHN renal; 65.2% in the assay with CAKI-1 renal; 35.9% in the assay on A498 renal; 70.6% in the assay on CCRF-CEM leukemia. Besides, the growth in the assay on MOLT-4 leukemia was 78.7%.

As for `COc1cc(N2CCC(N(C)C)CC2)ccc1Nc1ncc(Cl)c(Nc2ccccc2P(C)(C)=O)n1`, the growth in the assay with HCT-15 colon was 7.34% (active); in the assay with HT29 colon it was -4.74% (active); with SNB-75 CNS it was -82.5% (active); with SNB-19 CNS it was 14.9%; with U251 CNS it was 5.24% (active); with PC-3 prostate, 26%. In addition, the growth was 16.5% with SK-MEL-5 melanoma; 16% in the assay on UACC-62 melanoma; -60.3% (active) in the assay with LOX IMVI melanoma; 49.4% in the assay on SK-MEL-28 melanoma; 20% in the assay on EKVX NSCLC; 1.55% (active) in the assay with SN12C renal. Moreover, the growth is -81.2% (active) in the assay on UO-31 renal; -43.9% (active) in the assay with TK-10 renal; 1.69% (active) in the assay on ACHN renal; -60.9% (active) in the assay with CAKI-1 renal; -70% (active) in the assay with A498 renal; 10.4% with CCRF-CEM leukemia. Further, in the assay on MOLT-4 leukemia, the growth is 13.4%.

Take `CC(C)(C)OC(=O)N1CCC(O)[C@@H](O[Si](c2ccccc2)(c2ccccc2)C(C)(C)C)[C@H]1/C=C/c1ccccc1` (some centres not stated): the growth is 41.1% in the assay on HCT-15 colon; 37.9% with HT29 colon; 46.8% in the assay with SNB-75 CNS; 58.5% in the assay with SNB-19 CNS; 44.4% with U251 CNS; 14% in the assay on PC-3 prostate. Besides, the growth in the assay on SK-MEL-5 melanoma was 30.2%; in the assay with UACC-62 melanoma, 57.1%; in the assay with LOX IMVI melanoma it was 61.4%; in the assay with SK-MEL-28 melanoma, 65.1%; in the assay with EKVX NSCLC it was 40.7%; with SN12C renal, 73%. For the same compound, the growth in the assay on UO-31 renal was 39.1%; with TK-10 renal, 66.1%; in the assay with ACHN renal, 41.1%; in the assay with CAKI-1 renal it was 45.3%; with A498 renal, 68.2%; in the assay on CCRF-CEM leukemia, 46.4%. Also, the growth in the assay with MOLT-4 leukemia is 28%.

On to `N#CC[C@H](C1CCCC1)n1cc(-c2ncnc3[nH]ccc23)cn1`, for which the growth in the assay with HCT-15 colon is 89.7%; with HT29 colon, 62.9%; with SNB-75 CNS, 33.8%; with SNB-19 CNS, 90.7%; with U251 CNS it was 63.9%; with PC-3 prostate it was 59%. Further, the growth with SK-MEL-5 melanoma is 84.8%; with UACC-62 melanoma, 82%; in the assay on LOX IMVI melanoma, 55.3%; with SK-MEL-28 melanoma, 79.9%; with EKVX NSCLC it was 82.7%; in the assay on SN12C renal, 66.3%. In addition, the growth was 26.8% in the assay on UO-31 renal; 41.5% with TK-10 renal; 52.1% in the assay on ACHN renal; 34.9% with CAKI-1 renal; 64% in the assay with A498 renal; 58.5% with CCRF-CEM leukemia. In the assay on MOLT-4 leukemia, the growth is 56.1%.

Consider `COc1ccc(F)c(F)c1C(=O)c1cnc(NC2CCN(S(C)(=O)=O)CC2)nc1N`, for which the growth in the assay with HCT-15 colon is 3.08% (active); with HT29 colon, -25.5% (active); in the assay on SNB-75 CNS, -66.1% (active); in the assay on SNB-19 CNS, 12.6%; in the assay on U251 CNS, 0.678% (active); with PC-3 prostate, 0.205% (active). The growth in the assay on SK-MEL-5 melanoma was -42.1% (active); in the assay on UACC-62 melanoma, -44.5% (active); in the assay on LOX IMVI melanoma, 6.39% (active); in the assay with SK-MEL-28 melanoma, -35.3% (active); in the assay with EKVX NSCLC it was 2.22% (active); with SN12C renal it was 14.5%. For the same compound, the growth in the assay with UO-31 renal is -3.94% (active); in the assay with TK-10 renal it was -7.34% (active); in the assay with ACHN renal, 5.94% (active); with CAKI-1 renal it was 13.1%; with A498 renal, -53.4% (active); in the assay on CCRF-CEM leukemia, 7.13% (active). For the same compound, the growth with MOLT-4 leukemia was 6.48% (active).
